The results in this text go back to ChEMBL document CHEMBL3988442, “University of Dundee, Small-Polar-MMV Screening Library” (2021).

What all share (parameters): scale not given: direction of the effect not stated beside the values
Assay [1] deals with Protein translocase subunit SecA (Escherichia coli (strain K12)) (UniProt P10408). In words: Assay to Identify E. coli SecA ATPase Inhibitors. The note with it: 30 µM. The assay is classed as functional.
Assay [2] concerns the target T1, Ubiquitin-activating enzyme e1, putative (Leishmania donovani (strain BPK282A1)) (UniProt E9BSI1).
T1 sequence (whole entry): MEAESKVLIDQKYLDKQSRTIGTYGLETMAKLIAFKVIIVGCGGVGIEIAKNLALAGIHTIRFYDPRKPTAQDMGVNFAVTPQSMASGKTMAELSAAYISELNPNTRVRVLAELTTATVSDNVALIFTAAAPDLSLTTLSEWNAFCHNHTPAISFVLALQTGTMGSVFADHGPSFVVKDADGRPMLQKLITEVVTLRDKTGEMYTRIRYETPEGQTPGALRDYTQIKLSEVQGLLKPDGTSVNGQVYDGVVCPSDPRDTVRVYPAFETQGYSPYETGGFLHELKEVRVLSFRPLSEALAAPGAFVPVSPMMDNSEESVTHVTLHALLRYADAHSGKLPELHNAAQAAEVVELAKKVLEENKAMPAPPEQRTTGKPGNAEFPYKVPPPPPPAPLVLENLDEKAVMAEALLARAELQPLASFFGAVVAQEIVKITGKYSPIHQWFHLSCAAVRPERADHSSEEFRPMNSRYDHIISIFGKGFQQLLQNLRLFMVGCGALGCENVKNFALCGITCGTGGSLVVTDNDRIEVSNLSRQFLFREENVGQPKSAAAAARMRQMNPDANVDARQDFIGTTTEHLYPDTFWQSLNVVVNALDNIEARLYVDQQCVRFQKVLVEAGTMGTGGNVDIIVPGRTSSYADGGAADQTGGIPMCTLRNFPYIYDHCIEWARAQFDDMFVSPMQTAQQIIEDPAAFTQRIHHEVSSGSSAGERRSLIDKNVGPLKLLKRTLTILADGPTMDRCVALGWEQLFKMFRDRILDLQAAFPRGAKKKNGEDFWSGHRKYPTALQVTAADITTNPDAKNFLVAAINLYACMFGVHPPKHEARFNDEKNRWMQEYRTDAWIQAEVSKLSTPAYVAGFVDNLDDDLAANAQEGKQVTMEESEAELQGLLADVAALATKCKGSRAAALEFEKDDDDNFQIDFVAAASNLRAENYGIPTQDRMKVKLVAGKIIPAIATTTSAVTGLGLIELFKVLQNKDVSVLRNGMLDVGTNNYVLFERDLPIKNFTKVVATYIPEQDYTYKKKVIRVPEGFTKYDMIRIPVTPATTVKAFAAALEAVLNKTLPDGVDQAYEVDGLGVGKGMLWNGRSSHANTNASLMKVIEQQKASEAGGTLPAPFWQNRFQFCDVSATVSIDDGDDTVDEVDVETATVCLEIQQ
Kind of assay: Leishmania donovani Ubiquitin Activating Enzyme (LdE1). Type of assay: functional. The note with it: 30 µM.

Assay [3] deals with Sialic acid-binding Ig-like lectin 9 (Homo sapiens) (UniProt Q9Y336). Kind of assay: Hs-Siglec9 ALPHAscreen SOP 20170721. The note with it: 10 µM. For orientation: In Alpha technology, singlet oxygen from a donor bead excites a nearby acceptor bead.
A further assay deals with Trypanosoma cruzi. In words: Trypanosoma cruzi phosphomannomutase and mannose-1-phosphate guanylyltransferase assay. Type of assay: functional. The settings on record: 10 µM.
Assay [4] deals with T2, Arginase-2, mitochondrial (Homo sapiens) (UniProt P78540).
T2 sequence (whole entry): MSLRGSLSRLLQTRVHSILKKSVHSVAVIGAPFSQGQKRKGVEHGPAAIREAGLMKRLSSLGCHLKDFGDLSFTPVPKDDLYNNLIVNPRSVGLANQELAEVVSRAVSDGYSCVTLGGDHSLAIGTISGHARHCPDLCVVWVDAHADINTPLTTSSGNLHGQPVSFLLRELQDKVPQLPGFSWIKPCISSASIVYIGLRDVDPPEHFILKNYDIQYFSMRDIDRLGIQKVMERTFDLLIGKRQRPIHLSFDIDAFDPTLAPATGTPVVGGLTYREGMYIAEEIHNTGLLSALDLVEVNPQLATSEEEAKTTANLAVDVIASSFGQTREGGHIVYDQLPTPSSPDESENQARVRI
Kind of assay: in vitro enzyme assay to detect the production of urea directly proportional to the activity of Arginase II. Also: in the data most compounds retested in dose-response had high values. The assay is classed as functional. The settings on record: 33.3 µM.

Assay [5] addresses T3, Proteasome subunit beta (Trypanosoma cruzi) (UniProt O96673).
T3 sequence (whole entry): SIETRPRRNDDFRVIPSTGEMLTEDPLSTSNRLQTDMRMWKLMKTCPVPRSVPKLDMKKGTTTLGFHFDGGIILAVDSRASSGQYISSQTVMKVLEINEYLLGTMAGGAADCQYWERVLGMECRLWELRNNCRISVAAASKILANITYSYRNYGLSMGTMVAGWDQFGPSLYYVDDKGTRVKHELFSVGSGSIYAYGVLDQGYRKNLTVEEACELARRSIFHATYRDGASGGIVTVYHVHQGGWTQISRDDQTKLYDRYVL
Kind of assay: Trypanosoma cruzi proteasome chymotrypsin-like activity (TcProtChymo) assay. Also: in the data most compounds retested in dose-response had high values. The assay is classed as functional. The settings on record: 9.37 µM.

For a further assay, the species on record is Homo sapiens. Kind of assay: To identify inhibition of the IFN signalling (Jak-Stat) pathway via expression of an eGFP reporter gene under the control of an IFN-stimulated response element (ISRE) containing MxA promoter. The assay is classed as functional. The note with it: 30 µM. Background: In a reporter assay the amount or activity of a reporter protein is the signal.

The target of assay [6] is T4, Tyrosyl-tRNA synthetase, putative (Trypanosoma cruzi (strain CL Brener)) (UniProt Q4DSP6).
T4 sequence (whole entry): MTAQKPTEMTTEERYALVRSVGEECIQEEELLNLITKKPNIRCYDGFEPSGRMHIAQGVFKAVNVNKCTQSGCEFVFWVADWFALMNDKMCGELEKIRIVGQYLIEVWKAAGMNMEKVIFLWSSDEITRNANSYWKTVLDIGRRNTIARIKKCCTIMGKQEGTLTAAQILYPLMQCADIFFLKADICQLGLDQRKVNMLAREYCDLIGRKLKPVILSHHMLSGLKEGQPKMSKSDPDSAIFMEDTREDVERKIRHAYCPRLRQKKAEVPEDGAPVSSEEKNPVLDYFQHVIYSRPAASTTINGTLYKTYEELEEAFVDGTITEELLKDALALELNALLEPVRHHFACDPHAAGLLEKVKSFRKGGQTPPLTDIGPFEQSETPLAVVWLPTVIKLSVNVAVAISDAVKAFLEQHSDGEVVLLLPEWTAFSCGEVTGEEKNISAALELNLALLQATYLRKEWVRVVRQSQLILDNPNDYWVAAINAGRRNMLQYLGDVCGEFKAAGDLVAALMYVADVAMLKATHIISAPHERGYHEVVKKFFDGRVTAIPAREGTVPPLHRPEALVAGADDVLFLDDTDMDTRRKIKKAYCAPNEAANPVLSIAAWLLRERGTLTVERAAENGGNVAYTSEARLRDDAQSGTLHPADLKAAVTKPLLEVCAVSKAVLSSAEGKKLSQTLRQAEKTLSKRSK
In words: Trypanosoma cruzi tyrosyl tRNA synthetase (TcYRS) _High Tyrosine SOP. Also: in the data most compounds retested in dose-response had high values. The assay is classed as functional. The note with it: 30 µM.

Assay [7] has as its target T4, Tyrosyl-tRNA synthetase, putative (Trypanosoma cruzi (strain CL Brener)). Kind of assay: Trypanosoma cruzi tyrosyl tRNA synthetase (TcYRS) SOP. The assay is classed as functional. The settings on record: 30 µM.
Assay [8] has as its target Chromo domain-containing protein 1 (Saccharomyces cerevisiae (strain ATCC 204508 / S288c) (Baker's yeast)) (UniProt P32657). Kind of assay: ScCHD-1 Enzyme Inhibition Assay. Also: in the data most compounds retested in dose-response had high values. The settings on record: 30 µM. Type of assay: functional.

For part of these data: Potency and affinity values are given separately.

Protein translocase subunit SecA (Escherichia coli (strain K12)), sequence (P10408 whole entry): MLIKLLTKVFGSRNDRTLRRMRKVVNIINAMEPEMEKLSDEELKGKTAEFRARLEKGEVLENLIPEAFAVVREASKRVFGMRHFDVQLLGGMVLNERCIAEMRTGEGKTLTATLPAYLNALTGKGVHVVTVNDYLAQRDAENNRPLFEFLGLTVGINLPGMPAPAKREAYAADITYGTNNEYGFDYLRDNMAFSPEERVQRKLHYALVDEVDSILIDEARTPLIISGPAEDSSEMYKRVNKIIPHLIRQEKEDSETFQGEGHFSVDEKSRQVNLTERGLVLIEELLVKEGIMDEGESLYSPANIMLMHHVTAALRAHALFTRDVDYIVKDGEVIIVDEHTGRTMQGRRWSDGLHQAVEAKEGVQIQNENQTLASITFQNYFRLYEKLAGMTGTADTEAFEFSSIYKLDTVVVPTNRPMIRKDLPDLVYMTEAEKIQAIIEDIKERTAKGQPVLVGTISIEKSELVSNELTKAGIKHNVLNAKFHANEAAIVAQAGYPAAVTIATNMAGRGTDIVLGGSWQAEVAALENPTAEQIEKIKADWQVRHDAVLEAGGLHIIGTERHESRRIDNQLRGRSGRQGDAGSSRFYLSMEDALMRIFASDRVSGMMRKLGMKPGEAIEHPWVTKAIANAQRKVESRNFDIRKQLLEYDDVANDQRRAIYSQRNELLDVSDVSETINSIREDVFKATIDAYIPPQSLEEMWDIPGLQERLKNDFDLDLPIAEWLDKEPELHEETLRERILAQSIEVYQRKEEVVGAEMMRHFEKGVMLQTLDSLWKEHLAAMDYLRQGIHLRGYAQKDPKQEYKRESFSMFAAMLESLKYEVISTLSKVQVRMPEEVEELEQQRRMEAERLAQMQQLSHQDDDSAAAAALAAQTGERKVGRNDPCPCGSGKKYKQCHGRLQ
Chromo domain-containing protein 1 (Saccharomyces cerevisiae (strain ATCC 204508 / S288c) (Baker's yeast)), sequence (P32657 whole entry, the tested form may be a part): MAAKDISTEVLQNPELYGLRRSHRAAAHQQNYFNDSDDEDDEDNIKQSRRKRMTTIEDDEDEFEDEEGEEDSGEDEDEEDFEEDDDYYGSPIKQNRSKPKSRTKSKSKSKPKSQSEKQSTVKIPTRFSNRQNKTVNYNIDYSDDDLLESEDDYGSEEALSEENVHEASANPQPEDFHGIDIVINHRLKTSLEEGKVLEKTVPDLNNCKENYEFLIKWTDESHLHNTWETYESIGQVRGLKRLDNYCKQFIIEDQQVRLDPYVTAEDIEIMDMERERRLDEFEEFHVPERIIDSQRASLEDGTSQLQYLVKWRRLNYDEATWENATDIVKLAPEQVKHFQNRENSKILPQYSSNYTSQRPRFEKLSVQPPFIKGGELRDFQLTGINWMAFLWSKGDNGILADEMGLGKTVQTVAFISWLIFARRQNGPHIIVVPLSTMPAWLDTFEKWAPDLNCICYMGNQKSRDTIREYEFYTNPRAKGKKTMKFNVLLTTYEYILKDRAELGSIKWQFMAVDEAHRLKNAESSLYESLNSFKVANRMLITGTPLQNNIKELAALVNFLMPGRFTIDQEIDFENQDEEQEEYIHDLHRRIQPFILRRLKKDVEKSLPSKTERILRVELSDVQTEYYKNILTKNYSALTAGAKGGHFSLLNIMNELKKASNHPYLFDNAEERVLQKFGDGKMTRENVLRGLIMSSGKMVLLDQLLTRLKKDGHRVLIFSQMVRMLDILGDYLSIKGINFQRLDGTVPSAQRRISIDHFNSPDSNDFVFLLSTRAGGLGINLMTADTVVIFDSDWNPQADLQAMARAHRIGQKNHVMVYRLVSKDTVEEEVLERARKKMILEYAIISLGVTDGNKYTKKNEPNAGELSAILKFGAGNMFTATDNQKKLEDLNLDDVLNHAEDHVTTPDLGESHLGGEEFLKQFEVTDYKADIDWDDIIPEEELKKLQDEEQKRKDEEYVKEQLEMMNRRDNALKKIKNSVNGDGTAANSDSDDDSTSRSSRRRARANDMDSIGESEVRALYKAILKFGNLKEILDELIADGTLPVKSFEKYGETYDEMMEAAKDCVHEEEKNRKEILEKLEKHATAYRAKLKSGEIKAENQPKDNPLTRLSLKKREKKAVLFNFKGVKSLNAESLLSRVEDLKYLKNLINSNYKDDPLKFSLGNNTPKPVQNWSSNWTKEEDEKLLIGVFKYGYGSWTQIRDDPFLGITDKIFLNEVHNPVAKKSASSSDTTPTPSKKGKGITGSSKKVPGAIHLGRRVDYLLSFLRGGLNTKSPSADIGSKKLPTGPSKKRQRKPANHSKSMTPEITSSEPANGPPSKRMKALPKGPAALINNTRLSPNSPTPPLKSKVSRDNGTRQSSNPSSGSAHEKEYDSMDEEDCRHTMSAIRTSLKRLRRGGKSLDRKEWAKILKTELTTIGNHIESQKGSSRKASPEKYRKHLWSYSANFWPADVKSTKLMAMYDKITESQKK
Sialic acid-binding Ig-like lectin 9 (Homo sapiens), sequence (Q9Y336 whole entry): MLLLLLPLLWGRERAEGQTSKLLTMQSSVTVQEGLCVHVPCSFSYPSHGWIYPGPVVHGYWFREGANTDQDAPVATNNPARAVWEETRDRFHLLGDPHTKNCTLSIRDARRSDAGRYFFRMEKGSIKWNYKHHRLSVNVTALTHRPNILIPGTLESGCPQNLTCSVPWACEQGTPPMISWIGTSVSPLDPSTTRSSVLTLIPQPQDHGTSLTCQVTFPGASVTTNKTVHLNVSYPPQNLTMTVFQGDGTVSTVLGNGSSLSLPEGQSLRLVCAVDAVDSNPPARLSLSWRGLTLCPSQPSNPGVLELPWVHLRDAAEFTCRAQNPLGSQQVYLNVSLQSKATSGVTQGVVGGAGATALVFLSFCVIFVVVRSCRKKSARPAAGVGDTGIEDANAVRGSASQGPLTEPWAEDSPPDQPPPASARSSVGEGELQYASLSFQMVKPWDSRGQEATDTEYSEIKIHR

With `CCc1cc(O)nc(C2CCCN2C(=O)c2cc(C)no2)n1` (stereo not given), the Percent Effect in assay [1] was -0.0921%; in assay [2], 17.3%; in assay [3], -12.2%; with Trypanosoma cruzi, -2.76%; in [4] it was -2.65%; in assay [5] it was 11.3%. The Percent Effect was 20.5% in the assay listed under Homo sapiens, -2.12% in [6], 5% in assay [7] and -14.2% in [8].
As for `CCN(C)Cc1cnc(S(=O)(=O)CC)n1CCOC`, the Percent Effect in assay [1] was -9.54%; in assay [2], 0%; in assay [3], -2.25%; with Trypanosoma cruzi, -3.4%; in assay [4], 2.45%; in assay [5], -0.856%. Also, the Percent Effect in the assay listed under Homo sapiens is 0.566%; in assay [6] it was 1.6%; in [7], 4.88%; in assay [8] it was 2.11%.
In the case of `O=C(NCC1CCSCC1)N(CCCO)C1CCc2ccccc21` (stereo not given), the Percent Effect is -1.28% in assay [1]; 8% in assay [2]; -4.32% in assay [3]; -4.02% in the assay with Trypanosoma cruzi; -3.1% in [4]; 9.92% in assay [5]. The Percent Effect in the assay filed under Homo sapiens is 11%; in assay [6], -0.526%; in [7], 0%; in [8], -14.3%.
As for `CCc1nc(C2CCCN2C(=O)c2c[nH]c(C)n2)no1` (stereo not given), the Percent Effect in [1] was -9.57%; in assay [2] it was 10.7%; in assay [3], 18.3%; with Trypanosoma cruzi, 3.41%; in [4] it was -2.66%; in [5], 12.1%. The Percent Effect in the assay listed under Homo sapiens was -2.6%; in [6], 7.89%; in [7], 12.8%; in assay [8], -9.37%.
Regarding `COCCN1C[C@H]2[C@@H](C1)N(C(=O)c1cccs1)CC[C@H]2OC`, the Percent Effect in [1] is -5.76%; in assay [2] it was -108%; in assay [3], 1.61%; in the assay on Trypanosoma cruzi it was 7.11%; in assay [4], -6.07%; in assay [5], 4.5%. Further, the Percent Effect in the assay listed under Homo sapiens is -13.9%; in [6], 1.58%; in [7] it was 7.69%; in [8], 1.4%.
In the case of `CNc1nc2c(s1)C(=O)CN(C(=O)NCc1ccccc1)C2`, the Percent Effect in [1] was -2.61%; in assay [2] it was 8%; in assay [3], -5.95%; with Trypanosoma cruzi, -8.84%; in assay [4], 5.32%; in assay [5] it was 9.41%. The Percent Effect in the assay filed under Homo sapiens was 15.2%; in assay [6], 1.58%; in assay [7], 2.56%; in assay [8], -6.84%.
Turning to `COCCN1CCN(Cc2cccc(OCC(N)=O)c2)CC1C` (stereo not given), the Percent Effect in assay [1] was -6.03%; in assay [2] it was 0%; in [3], -0.422%; in the assay on Trypanosoma cruzi it was -3.81%; in assay [4] it was -0.887%; in assay [5] it was -0.255%. Moreover, the Percent Effect in the assay listed under Homo sapiens is 7.49%; in [6] it was 2.63%; in assay [7], 0%; in assay [8] it was -4.22%.
Consider `CCc1nc(CN(C)C2CCN(CCNS(=O)(=O)CC)C2)no1` (stereo not given), for which the Percent Effect was 1.97% in assay [1]; 5.33% in assay [2]; -3.88% in assay [3]; -6.83% with Trypanosoma cruzi; -2.22% in assay [4]; 18.1% in assay [5]. Besides, the Percent Effect is 14.6% in the assay listed under Homo sapiens, -1.58% in [6], -2.56% in [7] and -8.45% in assay [8].
For `CN(Cc1noc(C2CC2)n1)C1CCN(Cc2ccncc2)C1` (stereo not given), the Percent Effect in assay [1] is -0.687%; in [2] it was 20.5%; in [3] it was -22.8%; with Trypanosoma cruzi, 6.1%; in assay [4], 7.38%; in [5], 14.4%. Also, the Percent Effect is 12% in the assay listed under Homo sapiens, 1.44% in [6], 22.9% in assay [7] and -9.5% in assay [8].
`CNc1nc(C2CCCN2C(C)=O)nc2c1CCN(CC1CC1)C2` (stereo not given): the Percent Effect was -3.68% in assay [1]; 9.33% in [2]; 5.24% in assay [3]; -0.197% with Trypanosoma cruzi; 0.885% in assay [4]; 12.2% in assay [5]. The Percent Effect is 6.58% in the assay listed under Homo sapiens, 3.17% in assay [6], 10% in assay [7] and -22.7% in assay [8].
Turning to `Cc1nc(C)n(CC2CCCN2Cc2nc3ccccc3n2C)n1` (stereo not given), the Percent Effect in [1] was -5.84%; in assay [2], 10.7%; in [3] it was 7.93%; in the assay on Trypanosoma cruzi it was 1.81%; in assay [4], 3.55%; in assay [5], 17.6%. Moreover, the Percent Effect was 8.44% in the assay listed under Homo sapiens, 1.58% in assay [6], 12.8% in [7] and -12.7% in assay [8].
For the molecule `O=C(O)c1csc(S(=O)(=O)Nc2cccc(OC(F)F)c2)c1`, the Percent Effect in [1] is -5.06%; in [2] it was -7.69%; in assay [3], -2.43%; in the assay with Trypanosoma cruzi, -1.03%; in assay [4], 5.74%; in assay [5] it was 8.11%. Also, the Percent Effect in the assay listed under Homo sapiens is 2.87%; in [6], -5.26%; in [7], 1.21%; in [8], -6.19%.
